Among the data in PMC5700166 are binding signal values, retold here.

Where a chain is given by its changes, count along the chain named.

Holding throughout (test): protein-binding microarray (PBM); PBM: ~300 nM protein, 6 mM HEPES pH 7.8, 80 mM KCl, 0.5 mM EDTA, 0.5 mM EGTA, 6% glycerol, 35 ng/ul poly-dIdC, 1% milk, 1 h, room temperature; Ap Aiptasia and Nv Nematostella (sea anemones) / Co Capsaspora / Aq Amphimedon (sponge) / Dm Drosophila / Hu human; RHD is the Rel homology domain; high values mean tight binding
Holding throughout (conditions): dsDNA, one strand shown

For one assay, the target named is T1, GST-Ap-NF-kB RHD (Exaiptasia pallida (Aiptasia), UniProt A0A913YAJ5 2-422).
T1 sequence: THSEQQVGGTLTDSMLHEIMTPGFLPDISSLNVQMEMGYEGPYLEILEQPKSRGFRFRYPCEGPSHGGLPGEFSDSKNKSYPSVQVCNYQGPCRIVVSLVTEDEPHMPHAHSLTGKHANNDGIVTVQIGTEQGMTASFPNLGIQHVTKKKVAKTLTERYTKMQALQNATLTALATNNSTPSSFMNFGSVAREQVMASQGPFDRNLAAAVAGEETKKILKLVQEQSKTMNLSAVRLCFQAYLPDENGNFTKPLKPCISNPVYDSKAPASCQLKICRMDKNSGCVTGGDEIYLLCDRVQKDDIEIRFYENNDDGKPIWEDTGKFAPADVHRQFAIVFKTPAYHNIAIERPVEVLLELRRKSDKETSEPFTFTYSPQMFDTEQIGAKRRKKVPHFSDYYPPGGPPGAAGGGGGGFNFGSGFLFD

Assay [1] deals with T2, GST-Nv-NF-kB (Cys allele) (Nematostella vectensis, UniProt E5G601 2-411).
T2 sequence: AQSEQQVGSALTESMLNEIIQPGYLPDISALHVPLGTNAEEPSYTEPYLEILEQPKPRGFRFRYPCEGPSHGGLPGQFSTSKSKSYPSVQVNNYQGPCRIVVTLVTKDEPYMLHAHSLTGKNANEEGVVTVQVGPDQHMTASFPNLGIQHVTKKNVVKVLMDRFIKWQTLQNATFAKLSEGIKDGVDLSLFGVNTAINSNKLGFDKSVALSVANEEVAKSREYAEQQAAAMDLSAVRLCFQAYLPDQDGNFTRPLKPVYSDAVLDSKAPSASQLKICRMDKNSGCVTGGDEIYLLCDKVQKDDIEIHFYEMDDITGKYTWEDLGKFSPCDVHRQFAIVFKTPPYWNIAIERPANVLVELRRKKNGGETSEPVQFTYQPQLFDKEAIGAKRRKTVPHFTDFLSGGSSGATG

Assay [2] deals with T3, GST-Nv-NF-kB (Ser allele) (Nematostella vectensis, UniProt A7UNT2 2-411).
T3 sequence: T2 sequence with Q21R, C66S, S207N, E215Q, V217A, E225K, A268E, D399E

For a further assay, the target named is T4, GST-Co-NF-kB (Capsaspora owczarzaki, UniProt F1ARL5 200-546).
T4 sequence: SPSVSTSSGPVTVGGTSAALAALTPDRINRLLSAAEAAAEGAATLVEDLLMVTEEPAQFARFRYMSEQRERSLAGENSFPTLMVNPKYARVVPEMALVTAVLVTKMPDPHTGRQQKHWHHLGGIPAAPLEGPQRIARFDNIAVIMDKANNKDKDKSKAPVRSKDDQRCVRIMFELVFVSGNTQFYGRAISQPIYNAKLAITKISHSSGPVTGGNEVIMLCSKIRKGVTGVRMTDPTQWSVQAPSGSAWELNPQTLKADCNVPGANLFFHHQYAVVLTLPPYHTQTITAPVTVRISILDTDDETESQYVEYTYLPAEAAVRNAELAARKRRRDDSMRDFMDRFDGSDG

The target of a further assay is T5, GST-Dm-Relish (Drosophila melanogaster, UniProt Q94527 99-473).
T5 sequence: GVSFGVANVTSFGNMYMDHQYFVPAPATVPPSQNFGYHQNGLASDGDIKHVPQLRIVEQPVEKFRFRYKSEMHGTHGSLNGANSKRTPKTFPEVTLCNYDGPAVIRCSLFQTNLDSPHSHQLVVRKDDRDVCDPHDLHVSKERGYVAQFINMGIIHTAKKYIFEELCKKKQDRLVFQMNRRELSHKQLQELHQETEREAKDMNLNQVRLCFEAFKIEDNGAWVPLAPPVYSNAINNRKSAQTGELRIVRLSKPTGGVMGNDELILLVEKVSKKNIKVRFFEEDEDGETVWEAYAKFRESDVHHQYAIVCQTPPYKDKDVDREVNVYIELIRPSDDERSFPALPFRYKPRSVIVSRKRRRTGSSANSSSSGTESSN

For another assay, the target named is T6, GST-Aq-NF-kB (Amphimedon queenslandica, UniProt A9Y5G7 2-389).
T6 sequence: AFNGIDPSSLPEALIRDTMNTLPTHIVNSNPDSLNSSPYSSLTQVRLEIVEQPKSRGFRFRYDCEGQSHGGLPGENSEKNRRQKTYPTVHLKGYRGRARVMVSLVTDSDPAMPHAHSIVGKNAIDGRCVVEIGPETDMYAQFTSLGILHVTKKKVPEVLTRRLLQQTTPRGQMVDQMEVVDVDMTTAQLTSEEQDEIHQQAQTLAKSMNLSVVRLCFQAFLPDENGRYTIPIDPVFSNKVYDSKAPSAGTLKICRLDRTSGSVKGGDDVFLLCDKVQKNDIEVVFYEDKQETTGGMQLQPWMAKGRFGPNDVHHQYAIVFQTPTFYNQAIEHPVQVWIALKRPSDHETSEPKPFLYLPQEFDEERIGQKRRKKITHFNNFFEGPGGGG

The next assay concerns the target GST-Hu-p50 (Homo sapiens, UniProt P19838 7-356).

Sequence of GST-Hu-p50 (P19838 7-356): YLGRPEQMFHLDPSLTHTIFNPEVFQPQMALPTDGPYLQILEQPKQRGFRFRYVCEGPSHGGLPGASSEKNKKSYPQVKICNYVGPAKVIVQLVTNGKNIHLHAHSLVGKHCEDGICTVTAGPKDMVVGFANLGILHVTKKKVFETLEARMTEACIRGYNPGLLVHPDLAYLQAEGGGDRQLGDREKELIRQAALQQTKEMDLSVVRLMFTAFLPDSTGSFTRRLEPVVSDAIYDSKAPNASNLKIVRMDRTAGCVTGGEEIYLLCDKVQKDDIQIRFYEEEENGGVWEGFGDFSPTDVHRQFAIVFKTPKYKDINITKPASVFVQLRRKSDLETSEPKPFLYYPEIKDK

Regarding “CCGATTAACATCAAAATCCCCCGTGATGTTAATCGGGTCTTGATTCGCTTGACGCTGCTG”, the binding signal was determined as 9.02 z-score with GST-Ap-NF-kB RHD; 9.33 z-score in assay [1]; 10.1 z-score in assay [2]; 8.56 z-score with GST-Co-NF-kB; 9.89 z-score with GST-Dm-Relish; 7.76 z-score in the assay with GST-Aq-NF-kB. For the same sequence, the binding signal in the assay with GST-Hu-p50 is 8.02 z-score.
Regarding “CCGATTAACATCAAGCACCCCCCTGATGTTAATCGGGTCTTGATTCGCTTGACGCTGCTG”, the binding signal with GST-Ap-NF-kB RHD is 5 z-score; in assay [1], 3.3 z-score; in assay [2] it was 3.81 z-score; with GST-Co-NF-kB, 3.39 z-score; with GST-Dm-Relish, 4.97 z-score; with GST-Aq-NF-kB it was 4.27 z-score. In the assay with GST-Hu-p50, this sequence came in with a binding signal of 4.29 z-score.
As to “CCGATTAACATCAGGGGAAATAATGATGTTAATCGGGTCTTGATTCGCTTGACGCTGCTG”, the binding signal in the assay with GST-Ap-NF-kB RHD amounted to 6.88 z-score; in assay [1] it was 8.65 z-score; in assay [2], 11.6 z-score; in the assay with GST-Co-NF-kB, 9 z-score; with GST-Dm-Relish it was 5.53 z-score; with GST-Aq-NF-kB, 5.68 z-score. The binding signal with GST-Hu-p50 was 6.58 z-score.
For the sequence “CCGATTAACATCAGGGAATTCCCTGATGTTAATCGGGTCTTGATTCGCTTGACGCTGCTG”, the binding signal was 12 z-score with GST-Ap-NF-kB RHD; 12.7 z-score in assay [1]; 11.4 z-score in assay [2]; 7.25 z-score in the assay with GST-Co-NF-kB; 10 z-score with GST-Dm-Relish; 12.2 z-score with GST-Aq-NF-kB. In the assay with GST-Hu-p50, this sequence returned a binding signal of 7.9 z-score.
For the sequence “CCGATTAACATCACGGGAACACCTGATGTTAATCGGGTCTTGATTCGCTTGACGCTGCTG”, the binding signal with GST-Ap-NF-kB RHD was 1.81 z-score; in assay [1], 1.11 z-score; in assay [2] it was 1.02 z-score; with GST-Co-NF-kB it was 1.95 z-score; in the assay with GST-Dm-Relish it was 4.06 z-score; with GST-Aq-NF-kB, 2.73 z-score. The same sequence showed a binding signal with GST-Hu-p50 of 1.28 z-score.
Take “CCGATTAACATCAGGGAAATACATGATGTTAATCGGGTCTTGATTCGCTTGACGCTGCTG”: the binding signal turned out to be 3.25 z-score with GST-Ap-NF-kB RHD; 4.47 z-score in assay [1]; 4.73 z-score in assay [2]; 4.08 z-score with GST-Co-NF-kB; 8.18 z-score with GST-Dm-Relish; 4.87 z-score in the assay with GST-Aq-NF-kB. In the assay with GST-Hu-p50, this sequence displayed a binding signal of 3.02 z-score.
Turning to “CCGATTAACATCACCGTGGGAAATGATGTTAATCGGGTCTTGATTCGCTTGACGCTGCTG”, the binding signal with GST-Ap-NF-kB RHD is 1.9 z-score; in assay [1], 2.4 z-score; in assay [2], 2.68 z-score; with GST-Co-NF-kB, 3.18 z-score; in the assay with GST-Dm-Relish, 1.32 z-score; in the assay with GST-Aq-NF-kB, 1.95 z-score. Moreover, in the assay with GST-Hu-p50, the binding signal was found to be 2.29 z-score.
Take “CCGATTAACATCAAAATTTCCCCTGATGTTAATCGGGTCTTGATTCGCTTGACGCTGCTG”: the binding signal with GST-Ap-NF-kB RHD is 10.2 z-score; in assay [1] it was 11.6 z-score; in assay [2], 14.6 z-score; with GST-Co-NF-kB it was 10.6 z-score; in the assay with GST-Dm-Relish, 8.41 z-score; with GST-Aq-NF-kB, 8.46 z-score. Also, the binding signal in the assay with GST-Hu-p50 is 7.8 z-score.
Take “CCGATTAACATCACGGGAAATCCTGATGTTAATCGGGTCTTGATTCGCTTGACGCTGCTG”: the binding signal with GST-Ap-NF-kB RHD is 5.03 z-score; in assay [1] it was 6.03 z-score; in assay [2] it was 5.29 z-score; with GST-Co-NF-kB, 4.57 z-score; with GST-Dm-Relish, 6.3 z-score; with GST-Aq-NF-kB, 6.18 z-score. In the assay with GST-Hu-p50, this sequence showed a binding signal of 3.91 z-score.
Consider “CCGATTAACATCAGGGGAATTTATGATGTTAATCGGGTCTTGATTCGCTTGACGCTGCTG”, for which the binding signal turned out to be 9.91 z-score with GST-Ap-NF-kB RHD; 11.9 z-score in assay [1]; 12.9 z-score in assay [2]; 8.16 z-score with GST-Co-NF-kB; 9.13 z-score with GST-Dm-Relish; 8.72 z-score with GST-Aq-NF-kB. Further, the binding signal with GST-Hu-p50 is 7.75 z-score.
For “CCGATTAACATCACGTTTCCCCCTGATGTTAATCGGGTCTTGATTCGCTTGACGCTGCTG”, the binding signal in the assay with GST-Ap-NF-kB RHD is 6.91 z-score; in assay [1], 6.46 z-score; in assay [2], 9.03 z-score; with GST-Co-NF-kB it was 9.58 z-score; with GST-Dm-Relish, 2.71 z-score; with GST-Aq-NF-kB it was 5.17 z-score. The sequence further yielded a binding signal in the assay with GST-Hu-p50 of 6.64 z-score.
For the sequence “CCGATTAACATCAGAGAACCCCCTGATGTTAATCGGGTCTTGATTCGCTTGACGCTGCTG”, the binding signal in the assay with GST-Ap-NF-kB RHD is 7.89 z-score; in assay [1], 6.19 z-score; in assay [2], 6.92 z-score; with GST-Co-NF-kB, 2.09 z-score; with GST-Dm-Relish it was 7.55 z-score; with GST-Aq-NF-kB, 6.18 z-score. For the same sequence, the binding signal with GST-Hu-p50 was 6.47 z-score.
